High-throughput results deposited in PubChem by National Center for Advancing Translational Sciences (NCATS).
FLuc counter = counter-screen for miR-21 project: firefly luciferase inhibitors or activators; 360,000 tested, 6.9% active; purified FLuc, Km substrates, luminescence inhibition; AID 588342; Potency, µM (series often up to 57.5 µM), inactives show at the top dose activity change, negative = inhibition, actives largely listed as inhibitors;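 note: plate controls were vehicle for no effect and reference inhibitor for full effect; nearly all actives have a fitted effect of over 55% in size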
Target sequence (P08659 whole entry, looked up): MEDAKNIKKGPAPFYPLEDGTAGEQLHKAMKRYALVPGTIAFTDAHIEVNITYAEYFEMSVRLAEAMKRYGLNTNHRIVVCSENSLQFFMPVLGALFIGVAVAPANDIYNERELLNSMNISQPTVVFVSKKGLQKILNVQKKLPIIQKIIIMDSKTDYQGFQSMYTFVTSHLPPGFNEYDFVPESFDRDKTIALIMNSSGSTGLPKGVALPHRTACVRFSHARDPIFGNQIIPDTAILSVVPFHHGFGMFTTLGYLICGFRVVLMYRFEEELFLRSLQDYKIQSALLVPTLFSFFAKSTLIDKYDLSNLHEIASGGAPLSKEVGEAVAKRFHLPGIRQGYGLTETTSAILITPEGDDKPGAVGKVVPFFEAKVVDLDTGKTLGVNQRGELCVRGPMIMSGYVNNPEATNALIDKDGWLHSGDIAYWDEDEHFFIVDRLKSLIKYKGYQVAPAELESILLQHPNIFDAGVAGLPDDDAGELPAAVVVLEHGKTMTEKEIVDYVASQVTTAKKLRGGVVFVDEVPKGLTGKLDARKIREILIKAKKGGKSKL
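Biochemical qHTS of compounds, final roughly 60 µM downward over six points, against 10 nM purified firefly luciferase using Km concentrations of substrates (10 uM D-luciferin, 10 uM ATP) in Tris acetate pH 7.5 buffer; luminescence output.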
Rab9 prom act = Rab9 promoter activation. 320,000 tested, 2.8% active. Potency, µM (highest dose often 9.22 µM), for the others: at the highest dose activation, negative = inhibition, most hits filed as activators. Huh7 Rab9 promoter-luciferase reporter, luminescence, 24 h; note: % of control where 0% means no effect; nearly all actives have a fitted effect of over 60% in size
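Steps: seed 1500 Huh7 Rab9-luc cells per well, rest 2 h at 37 °C; add compound in DMSO; incubate 24 h; add luciferase reagent, 10 min ambient; read luminescence.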
ELG1 genotoxic = inducers of genotoxicity in HEK293T ELG1-luciferase cells | Potency, µM (doses to about 46 µM), for the others: top-dose activity change, positive = activation, actives largely listed as activators | HEK293T ELG1-luciferase reporter, luminescence, 16 h | 330,000 tested, 1.3% active; note: % of control where 0% means no effect; nearly all actives have a fitted effect of over 60% in size
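Genotoxicity was scored as increased ELG1-luciferase reporter signal, measured by ONE-Glo luminescence (30 min, room temperature). Compound or vehicle exposure of the HEK293T reporter cells lasted 16 hr at 37°C.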
ELG1 DNA repair = ELG1-dependent DNA repair inhibition | HEK293T ELG1-luciferase reporter, luminescence, 16 h; DNA damage induced by 5-fluorouridine | Potency, µM (series often up to 46.1 µM), for the others: at the highest dose activity change, negative = inhibition, usual class: inhibitors | 330,000 tested, 2.3% active | AID 504467; note: % is set by controls: 0 for no effect and ±100 for the full control effect; nearly all actives have a fitted effect of over 55% in size
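5-Fluorouridine DNA damage + compound/DMSO, 2,000 cells/well, 16 h, 37 °C/5% CO2. ONE-Glo, 30 min RT, luminescence. Readout = decrease in reporter signal.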
SMN2 splice up = increases expression of the SMN2 splice variant. Potency, µM (highest dose often 46.1 µM), for the others: at the top dose activity change, positive = activation, actives largely listed as activators. 210,000 tested, 2.8% active. HEK293 SMN2-luciferase splicing reporter, luminescence, 30-36 h. AID 1458; note: % of control where 0% means no effect; nearly all actives have a fitted effect of over 55% in size
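HEK293 cells carry an SMN2 minigene-luciferase reporter in which exon 7 inclusion puts luciferase in frame. Cells were seeded at 2000 cells/well, attached for 10-12 hours, then exposed to compounds for 30-36 hours at 37C before ONE-Glo luminescence.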
NPC1 prom act = activates the NPC1 promoter | Huh7 NPC1 promoter luciferase reporter, 24 h | Potency, µM (doses to about 9.22 µM), for the others: at the highest dose activation, most hits filed as activators | 320,000 tested, 2.4% active | AID 485313; note: % of control where 0% means no effect; nearly all actives have a fitted effect of over 60% in size
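Cells: Huh7 expressing luciferase under the NPC1 promoter, 1500/well. Seeded 2 h, compound added, incubated 24 h at 37 °C. Luciferase reagent, 10 min ambient, then luminescence.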
Active calls of the source: *; ? = inconclusive; . = no result given; ! = not active in a repeat; [ ] = dose if it differs, or a comment. Sampled rows, rich in hits. Any-hit rate of the full collection: about 9.2%. Calls come from the whole dose curve; as a rule, active = well fitted curve in the direction sought with a large enough effect; inconclusive = small, poorly fitted or top-dose-only effect, or another doubt; inactive = no such curve, though single readings can be large; an effect the other way counts as inactive or inconclusive. Potency is the fitted concentration of half-maximal effect.

SMILES	FLuc counter	Rab9 prom act	ELG1 genotoxic	ELG1 DNA repair	SMN2 splice up	NPC1 prom act
COc1cccc(C2=NOC(C(=O)Nc3cc(C)nn3-c3ccccc3)C2)c1OC (centres undefined)	-9.8%	-4.2%	-2.3%	23.1µM*	-68.1%	-8.3%
O=C(CSc1nnc(NC(=O)c2ccco2)s1)Nc1ccc(F)cc1	15.1µM*	19.3%	3.9%	?	25.6%	10.7%
COc1ccc(C(=O)Nc2nc3cc4c(cc3s2)OCCO4)c(OC)c1	0.953µM*	-3.1%	?	?	.	-3.1%
COc1ccc(CNC(=O)Cc2c(C)c3c(O)cc(C)cc3oc2=O)cc1	1.5%	.	.	.	21.2%	.
CCOC(=O)COc1ccccc1/C=N\NC(=O)c1cc2c(ccc3ccccc32)o1	23.9µM*	0.1%	-0.6%	-15.5%	.	-4.1%
O=C(Nc1cn(-c2ccccc2)nc1-c1cccs1)c1ccco1	16.9µM*	-6.6%	0.4%	-3.4%	2.1%	12.6%
Cc1ccc(S(=O)(=O)/N=C2\C=C(Nc3cccc(C(=O)O)c3)C(=O)c3ccccc32)c(C)c1	?	-23.0%	-27.3%	?	.	-14.1%
OC1(Cc2cc(-c3ccccc3)no2)CCN(CCCc2ccccc2)CC1	-10.5%	-0.3%	-3.3%	-5.6%	.	0.2%
COc1ccc(C(=O)CSc2ccc(-c3ccccc3)nn2)cc1	-15.5%	-5.3%	-0.8%	3.5%	10.5%	0.4%
COc1ccc(C(=O)N/N=C/c2ccccn2)cc1OC	-6.4%	8.9%	-1.1%	-26.0%	.	-0.8%
COc1ccc2nc(N(Cc3cccnc3)C(C)=O)sc2c1	-11.7%	.	.	.	.	.
O=C(c1ccccc1)c1nc[nH]c1C(=O)Nc1ccccn1	-17.5%	3.0%	?	-1.2%	1.7%	15.0%
Cc1ccc(S(=O)(=O)N(C)CC(=O)Nc2cc(C)ccn2)cc1	?	0.5%	10.3µM*	?	.	-2.0%
Cc1cc(C(=O)N/N=C/c2c[nH]c3ccccc23)cs1	15.1µM*	11.2%	17.5%	?	?	16.3%
CN(C)c1cccc(NC(=O)c2ccco2)c1	-17.5%	6.1%	6.4%	?	25.6%	19.0%
Cc1ccc(OCC(=O)NCC(c2ccc(Cl)cc2)N2CCCCC2)cc1 (centres undefined)	-9.5%	.	.	.	.	.
FC(F)(F)c1ccc(-c2nnc(-c3cccnc3)o2)cc1	-18.1%	16.0%	?	?	.	?
CCN(CC(=O)Nc1ccc(NC(C)=O)cc1)C(=O)c1cn(-c2ccccc2)nc1-c1cccs1	21.3µM*	-2.6%	-7.3%	?	.	0.5%
CC(OC(=O)c1ccc(NC(=O)CC#N)cc1)C(=O)Nc1nc(-c2ccccc2)cs1 (centres undefined)	2.1%	15.9%	23.1µM*	?	.	11.0%
C[C@@H]1c2ccccc2Cn2cc3c(c21)C(=O)c1cccc(OP(=O)(O)OCc2ccccc2)c1C3=O	.	.	.	.	-8.5%[9.22 µM]	.
CC(C)Cn1c(SCC(=O)N2CCc3ccccc3C2)nc2cc(Cl)ccc2c1=O	2.1%	-1.1%	-9.9%	18.4µM*	-37.8%	-2.5%
COc1ccc(Cl)cc1C(=O)O/N=C(\N)c1ccc(Cl)cc1	16.9µM*	-3.2%	11.2%	?	10.3%	1.2%
O=C(N/N=C\c1ccccn1)c1ccccc1O	12µM*	13.5%	?	?	18.0%	-0.1%
N#C/C(=C\c1cn(CCOc2ccccc2F)c2ccccc12)C(=O)NCc1cccs1	1.4%	7.3%	6.5%	14.2%	-11.0%[1.84 µM]	-4.7%
CCCC(=O)Nc1ccc(NC(=O)c2ccccc2)nc1	4.78µM*	0.282µM*	?	?	.	0.316µM*
SMILES	FLuc counter	Rab9 prom act	ELG1 genotoxic	ELG1 DNA repair	SMN2 splice up	NPC1 prom act
O=C(CCN1C(=O)c2ccccc2C1=O)CN1CCOCC1	-0.2%	8.6%	-0.5%	-1.9%	.	-3.1%
O=C(Oc1cccc2cccnc12)c1ccc2c(c1)OCCO2	4.5%[2.3 µM]	-7.3%	-6.7%	10.3µM*	-27.7%	0.1%
Oc1c(Cl)cc(Cl)cc1C=Nc1ccc2c(c1)OCCO2	26.9µM*	-6.9%	14.8%	?	.	-0.1%
Cc1cc(/C=C2/NC(=O)N(c3ccccc3)C2=O)c(C)n1C(C)C	4.78µM*	1.58µM*	?	?	10µM*	3.16µM*
Fc1ccccc1CSc1nnc(-c2cccnc2)o1	16.9µM*	3.16µM*	?	?	?	3.98µM*
O=C(NCCc1ccc(F)cc1)NC12CC3CC(CC(C3)C1)C2	10.7µM*	3.55µM*	?	?	.	2.51µM*
CCCCN(CCCC)C1=C(C(=O)c2ccccc2)N(C)S(=O)(=O)c2ccccc21	-8.9%	.	.	.	-3.5%	.
c1ccc(-n2cnnc2SCc2nc3ccccc3s2)cc1	16.9µM*	28.7%	?	?	-17.2%	2.7%
c1ccc(CSc2ccc(-c3ccccn3)nn2)nc1	?	2.51µM*	?	?	11.2µM*	2.82µM*
COc1ccc2nc(N3C(=O)/C(=C/c4ccc(Cl)cc4)NC3=S)sc2c1	16.9µM*	1.9%	-7.1%	13.6%	-8.9%	0.9%
Cc1ccc(C(C)C)c(OCC(=O)NNC(=O)Cc2ccc(S(=O)(=O)N3CCOCC3)s2)c1	.	.	5.4%	0.0%	.	.
Cc1ccc(NC(=O)Cn2sc3nc(C)cc(C)c3c2=O)c(Cl)c1	10.7µM*	-3.9%	0.8%	?	.	2.9%
Cn1ncc(Br)c1C(=O)OCC(=O)Nc1nc(-c2ccccc2)cs1	-6.0%	-1.2%	0.7%	?	14.1µM*	21.6%
CC(C)CN(C(=O)CCNC(=O)c1ccc(Cl)cc1)C1CCS(=O)(=O)C1 (centres undefined)	.	.	-2.0%	?	.	.
Cc1cc(NC(=O)COc2ccccc2)ccc1Cl	26.9µM*	27.6%	?	?	.	?
